# Assays:
# Croc = target: T1, Croc (Drosophila melanogaster, UniProt P32027 54-175); experiment: FP; 20 mM Tris-acetate pH 7.0, 50 "nM" NaCl as printed (probably mM), 0.01% Tween 20, 0.1 mM DTT; conventional titration; conditions: tags: N-GST (pGEX-6P-1, kept); dsDNA, one strand shown
# T1 sequence: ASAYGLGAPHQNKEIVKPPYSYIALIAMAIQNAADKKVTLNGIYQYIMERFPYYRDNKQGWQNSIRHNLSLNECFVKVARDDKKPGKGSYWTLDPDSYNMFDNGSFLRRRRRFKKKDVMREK
# Ems = target: T2, Ems (Drosophila melanogaster, UniProt P18488 373-462); experiment: FP; 33 mM phosphate pH 7.0, 90 mM NaCl, 0.01% Tween 20, 0.1 mM DTT, 0.5% agarose; room temperature; conditions: tags: N-GST (pGEX-6P-1, kept); dsDNA, one strand shown
# T2 sequence: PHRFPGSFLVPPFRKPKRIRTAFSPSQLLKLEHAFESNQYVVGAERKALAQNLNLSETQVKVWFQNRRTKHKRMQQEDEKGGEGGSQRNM
# Hkb = target: T3, Hkb (Drosophila melanogaster, UniProt Q9VN10 181-296); experiment: as above; conditions: tags: N-GST (pGEX-6P-1, kept); dsDNA, one strand shown
# T3 sequence: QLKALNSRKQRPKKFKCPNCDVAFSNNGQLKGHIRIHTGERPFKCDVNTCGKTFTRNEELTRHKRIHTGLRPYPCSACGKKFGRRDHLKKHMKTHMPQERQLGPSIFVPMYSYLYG
# EcR = target: T4, EcR (Drosophila melanogaster, UniProt P34021 251-348); experiment: as above; conditions: tags: N-GST (pGEX-6P-1, kept); dsDNA, one strand shown
# T4 sequence: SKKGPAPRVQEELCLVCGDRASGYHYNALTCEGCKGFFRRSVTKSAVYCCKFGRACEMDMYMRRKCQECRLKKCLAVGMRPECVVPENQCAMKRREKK
# Gsc = Gsc (Drosophila melanogaster, UniProt P54366 267-356); experiment: as above; conditions: tags: N-GST (pGEX-6P-1, kept); dsDNA, one strand shown
# Ttk-PF = Ttk-PF (Drosophila melanogaster, UniProt P17789 499-564); experiment: as above; conditions: dsDNA, one strand shown
# Cic = Cic (Drosophila melanogaster, UniProt Q9U1H0 483-565); experiment: as above; conditions: tags: N-GST (pGEX-6P-1, kept); dsDNA, one strand shown
# Sequence of Gsc (P54366 267-356): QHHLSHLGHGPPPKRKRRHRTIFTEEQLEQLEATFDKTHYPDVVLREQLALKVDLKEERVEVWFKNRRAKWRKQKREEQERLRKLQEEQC
sequence,measurement,setting,value
TTAGATAAAGATA,binding signal,Croc,119 Kd / Kd of best base at the position
CTCGTAATTAGCTCA,binding signal,Ems,1.19 Kd / Kd of best base at the position
CACGTAATTAGCTAA,binding signal,Ems,3.58 Kd / Kd of best base at the position
CAAGTAATTAGCTCA,binding signal,Ems,1.41 Kd / Kd of best base at the position
CACGTAATTAGCTCG,binding signal,Ems,2.39 Kd / Kd of best base at the position
AAGGGACGTGAT,binding signal,Hkb,86.7 Kd / Kd of best base at the position
AAGGGGGGTGAT,binding signal,Hkb,55.1 Kd / Kd of best base at the position
GAATGACCCCTAA,binding signal,EcR,1.25 Kd / Kd of best base at the position
AATTAATCCCAT,binding signal,Gsc,1.16 Kd / Kd of best base at the position
TCGCCAGCATAAC,binding signal,Ttk-PF,5.81 Kd / Kd of best base at the position
CGTTGAATTGGGT,binding signal,Cic,6.71 Kd / Kd of best base at the position

# Source: article PMC5913336, “True equilibrium measurement of transcription factor-DNA binding affinities using automated polarization microscopy”
